Structures are written as SMILES. Results filed as inconclusive are left out. Calls of active or inactive are those of the source. Unless noted, how the calls were made is not given here.

The nature of assay [1]: qHTS profiling of the MIPE4 collection as inhibitors of Plasmodium falciparum (3D7) proliferation (AID 743344).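 Further: scaled between DMSO vehicle wells and 0.29 µM artemisinin as full inhibition.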 The conditions noted are these: P. falciparum 3D7 in erythrocytes, SYBR Green DNA fluorescence, 72 h; at 28.5 µM unless noted. A digest of the protocol: (§1)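 Parasite DNA was quantified by SYBR Green I fluorescence (ex 485, em 535 nm) after overnight lysis in saponin/Triton buffer at room temperature. Cultures at 0.3% parasitemia and 2.5% hematocrit were first exposed to compound for 72 h at 37 C; signals were normalised to artemisinin (0.29 uM) and vehicle wells.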

Assay [2] is described as follows: qHTS profiling of the MIPE4 collection as inhibitors of Plasmodium falciparum (DD2) proliferation (AID 743345). The conditions noted are these: P. falciparum Dd2 in erythrocytes, SYBR Green DNA, 72 h; at 28.5 µM unless noted. A digest of the protocol:
as §1

A short description of assay [3]: qHTS profiling of the MIPE4 collection as inhibitors of Plasmodium falciparum (DD2) proliferation (Rep 2) (AID 743346). To be noted: P. falciparum Dd2 in erythrocytes, SYBR Green DNA, 72 h; at 28.5 µM unless noted. An outline of the steps:
as §1

Assay [4] is described as follows: qHTS profiling of the MIPE4 collection as inhibitors of Plasmodium falciparum (HB3) proliferation (AID 743347).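 Further: plate controls were DMSO vehicle wells for no effect and artemisinin wells for full effect.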 The conditions noted are these: P. falciparum HB3 in erythrocytes, SYBR Green DNA, 72 h; at 28.5 µM unless noted. An outline of the steps:
as §1
A general note: qHTS replaces the single test concentration by a dilution series.

Assay [5] can be described thus: High-throughput drug toxicity screening in the BPDCN cell line Gen2.2 (AID 1224824).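 Further: cells exposed to compounds for 48 h before reading.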 The conditions noted are these: Gen2.2 BPDCN cells; at 45.8 µM (top of the series) unless noted. A digest of the protocol:
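Gen2.2 cells, 500 per well in phenol red-free RPMI with 10% FBS, exposed to compounds 48 h at 37 C, 5% CO2; viability by CellTiter-Glo luminescence. Percent activity scaled to DMSO (100%) and 9.2 uM bortezomib final (0%).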

A short description of assay [6]: High-throughput drug toxicity screening in the BPDCN cell line Cal-1 (AID 1224825). The conditions noted are these: Cal-1 BPDCN cell viability, qHTS; at 45.8 µM (top of the series) unless noted. An outline of the steps: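 CellTiter-Glo luminescence after 48 h compound exposure; percent activity scaled with DMSO as 100% and bortezomib (9.2 uM final) as 0%. Cal-1 cells seeded at 500/well in RPMI, 10% FBS, no phenol red.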

Assay [7] can be described thus: qHTS assay for measurement of the activity of small molecule inhibitors on Zika virus induced Caspase-3 activity in human iPSC derived neural progenitor cells (hNPCs) (AID 1224857; active means well fitted curve in the direction sought with a large enough effect; an effect the other way counts as inactive or inconclusive; further: % of control where 0% means no effect; nearly all actives have a fitted effect of over 65% in size). A digest of the protocol: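 Values are percent inhibition of virus-induced caspase-3/7 signal, scaled between uninfected cells and ZIKV-infected cells. Infection used 2 FFU/cell for 6 h after 1 h compound exposure.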

A short description of assay [8]: qHTS assay for measurement of the activity of small molecule inhibitors on Zika virus induced Caspase-3 activity in human astrocytoma cells (AID 1224859; active means well fitted curve in the direction sought with a large enough effect; an effect the other way counts as inactive or inconclusive;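 further: plate controls were ZIKV-infected untreated cells for no effect and uninfected cells for full effect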). A digest of the protocol: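 Compound added 1 h pre-infection; ZIKV 2 FFU/cell on SNB-19 cells, 6 h, 37 C/5% CO2. Caspase-Glo 3/7 luminescence; values as % inhibition of ZIKV-induced caspase activity.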
Assay [9] is described as follows: qHTS Screen of the MIPE 4.0 Collection Against Ewings Sarcoma (RDES) (AID 1259252; active means well fitted curve in the direction sought with a large enough effect; an effect the other way counts as inactive or inconclusive; further: nearly all actives have a fitted effect of over 35% in size; further: potency means the concentration at half of the fitted maximal effect). A digest of the protocol:
(§2)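 Dose series incubated 48 h with cells in RPMI plus 5% FBS, glutamine and penicillin/streptomycin; cell viability then quantified via CellTiter-Glo.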

A short description of assay [10]: qHTS profiling for inhibitors of Plasmodium falciparum (DD2) proliferation (AID 743323). The conditions noted are these: lower = more inhibition; at 28.7 µM (top of the series) unless noted. A digest of the protocol:
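SYBR Green fluorescence (ex 485, em 535 nm) of lysed cultures gives parasite DNA content; wells normalized to artemisinin (0.29 uM) and DMSO controls. Infected red cells: 0.3% parasitemia, 2.5% hematocrit, 72 h, 37 C.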

Assay [11] is described as follows: qHTS profiling for inhibitors of Plasmodium falciparum (HB3) proliferation (AID 743324; active means well fitted curve in the direction sought with a large enough effect; an effect the other way counts as inactive or inconclusive;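 further: 100% = DMSO vehicle wells and 0% = artemisinin-treated control wells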). To be noted: Plasmodium falciparum HB3 blood-stage proliferation; at 28.7 µM (top of the series) unless noted. A digest of the protocol:
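SYBR Green fluorescence (485 ex/535 em) of lysed cultures, incubated overnight at room temperature in the dark, quantifies parasite DNA. Infected erythrocytes at 0.3% parasitemia and 2.5% hematocrit were exposed 72 h; values normalized to DMSO and 0.29 uM artemisinin controls.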

A short description of assay [12]: qHTS Screen of the MIPE 4.0 Collection Against Ewings Sarcoma (TC71) (AID 1259253; active means well fitted curve in the direction sought with a large enough effect; an effect the other way counts as inactive or inconclusive; further: nearly all actives have a fitted effect of over 40% in size; further: potency means the concentration at half of the fitted maximal effect). An outline of the steps:
as §2

Assay [13] in a line: qHTS Screen of the MIPE 4.0 Collection Against Ewings Sarcoma (EW8) (AID 1259255; active means well fitted curve in the direction sought with a large enough effect; an effect the other way counts as inactive or inconclusive; further: nearly all actives have a fitted effect of over 35% in size; further: potency means the concentration at half of the fitted maximal effect;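 on viability: 100% = DMSO-treated cells and 0% = medium-only wells without cells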). An outline of the steps: as §2
Assay [14] in a line: qHTS Screen of the MIPE 4.0 Collection Against Ewings Sarcoma (TC32) (AID 1259256; active means well fitted curve in the direction sought with a large enough effect; an effect the other way counts as inactive or inconclusive; further: nearly all actives have a fitted effect of over 45% in size; further: potency means the concentration at half of the fitted maximal effect). An outline of the steps: as §2
A short description of assay [15]: Identifying Small Molecule Inhibitors of Pancreatic Cancer Stem Cells (A2780, Spheroid) (AID 1259357; active means well fitted curve in the direction sought with a large enough effect; an effect the other way counts as inactive or inconclusive;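 further: spheroids pre-formed over 14 days in stem cell medium on hydrogel; compound exposure lasted 48 h before the ATP luminescence read; 100% = DMSO treated cells and 0% = wells without cells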). The conditions noted are these: Potency: A2780 spheroid viability. A digest of the protocol:
(§3)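 Endpoint: ATP-based luminescence, 48 h drug exposure. Bortezomib at 9.2 uM final as full-kill control; DMSO vehicle as negative control; activity normalized between vehicle and cell-free wells.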

The nature of assay [16]: Identifying Small Molecule Inhibitors of Pancreatic Cancer Stem Cells (SN12C, Adherent) (AID 1259358; active means well fitted curve in the direction sought with a large enough effect; an effect the other way counts as inactive or inconclusive;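 further: cell survival measured after 48 h of compound exposure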; further: potency means the concentration at half of the fitted maximal effect). An outline of the steps: as §3
The nature of assay [17]: Identifying Small Molecule Inhibitors of Pancreatic Cancer Stem Cells (SN12C, Spheroid) (AID 1259360; active means well fitted curve in the direction sought with a large enough effect; an effect the other way counts as inactive or inconclusive; further: potency means the concentration at half of the fitted maximal effect;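 on viability (% of control): 100% = DMSO-treated cells and 0% = wells without cells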). The conditions noted are these: Potency: SN12C spheroid viability. An outline of the steps: as §3

With `COc1cc(F)c(C(C)C)cc1-c1ccc(C(F)(F)F)cc1CN1C(=O)O[C@H](c2cc(C(F)(F)F)cc(C(F)(F)F)c2)[C@@H]1C`, the parasite growth, % of DMSO control in assay [1] was 6.82%. For the same compound, the parasite growth remaining, % of DMSO control (lower = more inhibition) in assay [2] stood at 9.07%. In assay [3], the parasite growth, % of control (lower = inhibition) is 31.9%. The same compound registered a growth, % of control in [4] of 9.46%. Moreover, the cell viability, % of control (lower = more cytotoxic) in [5] stood at 115%. In addition, the viability (% of control) in [6] stood at 33.1%. The Potency entry in [7], in [8] and in assay [9] was “inactive” throughout.

For the compound `CC1CCN(c2cc(N3CCN(C)CC3)ccc2NC(=O)c2cc(C#N)c[nH]2)CC1`, the parasite growth remaining, % of DMSO control (lower = more inhibition) in assay [2] is 80.6%. In assay [3], the parasite growth, % of control (lower = inhibition) is 36.9%. This compound also gave a growth, % of control in assay [4] of 50.4%. In addition, in assay [5], the cell viability, % of control (lower = more cytotoxic) came to 107%. For the same compound, the viability (% of control) in [6] was 104%. In addition, the Potency result in assay [7] and in assay [8] was “inactive” each time. In addition, in [9], the Potency was 26.4 µM (active).

Consider `CCN(CC)CCCCNc1nc2cc(Cl)c(Cl)cc2nc1-c1ccc(-c2cccs2)s1`, for which the activity, percent of control in [10] turned out to be 1.46%. For the same compound, in [11], the remaining proliferation (% of control), lower = more inhibition amounted to 4.08%. Besides, the parasite growth, % of DMSO control in assay [1] worked out at 9.66%. Further, the parasite growth remaining, % of DMSO control (lower = more inhibition) in assay [2] is 10.5%. Besides, the parasite growth, % of control (lower = inhibition) in assay [3] came out at 19.1%. For the same compound, the growth, % of control in assay [4] is 5.94%. The cell viability, % of control (lower = more cytotoxic) in assay [5] worked out at 5.29%. For the same compound, the viability (% of control) in [6] came to 4.45%. Further, the Potency entry in assay [7] and in [8] was “inactive” each time. The Potency in assay [12] was 23.5 µM (active); in assay [13], 23.5 µM (active); in assay [14] it was 18.7 µM (active).

For the compound `CCCCOCCOc1nc(-c2ccc(C(=O)O)c(F)c2)sc1C`, the activity, percent of control in assay [10] came out at 99.2%. In addition, the remaining proliferation (% of control), lower = more inhibition in assay [11] was determined as 57%. The compound also displayed a parasite growth, % of DMSO control in assay [1] of 81.5%. Further, the parasite growth remaining, % of DMSO control (lower = more inhibition) in [2] came to 98.4%. Also, in [3], the parasite growth, % of control (lower = inhibition) turned out to be 80.5%. In [5], the cell viability, % of control (lower = more cytotoxic) was determined as 594%. The viability (% of control) in assay [6] worked out at 73.8%. Besides, the Potency result in assay [7], in assay [8], in assay [15], in [16] and in assay [17] was “inactive” throughout. For the same compound, the Potency in assay [9] was 20.9 µM (active).

For `NC(=O)c1ccc(N(C(N)=O)c2c(F)cccc2F)nc1-c1ccc(F)cc1F`, the activity, percent of control in assay [10] amounted to 83.3%. The remaining proliferation (% of control), lower = more inhibition in assay [11] came out at 85.6%. This compound displayed a parasite growth, % of DMSO control in [1] of 79.5%. Besides, the parasite growth remaining, % of DMSO control (lower = more inhibition) in [2] is 104%. In [3], the parasite growth, % of control (lower = inhibition) was determined as 59.1%. In assay [4], the growth, % of control was 78.7%. The cell viability, % of control (lower = more cytotoxic) in assay [5] came out at 215%. In addition, the viability (% of control) in assay [6] was 92.1%. Further, the Potency result in assay [7], in assay [8], in assay [12], in assay [13], in [14] and in [16] was “inactive” throughout. Moreover, in assay [17], the Potency entry was “inactive”.

For the compound `CC(=O)Nc1cccc(-n2c(=O)n(C3CC3)c(=O)c3c(Nc4ccc(I)cc4F)n(C)c(=O)c(C)c32)c1`, in [10], the activity, percent of control is -0.291%. Moreover, in [11], the remaining proliferation (% of control), lower = more inhibition was -0.298%. Further, the parasite growth, % of DMSO control in assay [1] is 5.62%. In addition, the parasite growth remaining, % of DMSO control (lower = more inhibition) in assay [2] was 6.3%. Also, in assay [3], the parasite growth, % of control (lower = inhibition) was found to be 9.44%. For the same compound, the growth, % of control in assay [4] turned out to be 2.56%. The cell viability, % of control (lower = more cytotoxic) in assay [5] turned out to be 11.2%. In [6], the viability (% of control) is 7.97%. Also, the Potency result in assay [7], in assay [8] and in assay [15] was “inactive” in each case. Moreover, the Potency in assay [9] was 20.9 µM (active).

For the compound `OC[C@H]1O[C@@H](Oc2ccc(O)cc2)[C@H](O)[C@@H](O)[C@H]1O`, the parasite growth, % of DMSO control in [1] worked out at 82.1%. For the same compound, the parasite growth remaining, % of DMSO control (lower = more inhibition) in assay [2] is 94.8%. The parasite growth, % of control (lower = inhibition) in assay [3] was found to be 127%. In [4], this compound yielded a growth, % of control of 93.4%. Besides, the cell viability, % of control (lower = more cytotoxic) in assay [5] is 146%. In addition, in [6], the viability (% of control) was 83.5%. Also, the Potency result in assay [7], in assay [8] and in [9] was “inactive” each time.

In the case of `CCC(=O)N1CCN(c2ccc(-n3c(=O)ccc4cnc5ccc(-c6cnc7ccccc7c6)cc5c43)cc2C(F)(F)F)CC1`, in assay [10], the activity, percent of control is 15.4%. For the same compound, in assay [11], the remaining proliferation (% of control), lower = more inhibition came out at 2.49%. Also, the parasite growth, % of DMSO control in assay [1] was 5.26%. Besides, the parasite growth remaining, % of DMSO control (lower = more inhibition) in [2] was found to be 8.22%. In addition, the parasite growth, % of control (lower = inhibition) in assay [3] amounted to 8.45%. In assay [4], the growth, % of control is 4.5%. Moreover, in [5], the cell viability, % of control (lower = more cytotoxic) was 6.39%. Moreover, the viability (% of control) in [6] amounted to 20.2%. The Potency result in [7] and in assay [8] was “inactive” each time. In addition, the Potency is 0.0296 µM (active) in [12]; 0.0332 µM (active) in [13]; 0.0105 µM (active) in assay [14]; 0.0372 µM (active) in assay [16]; 0.0526 µM (active) in assay [17].

The values are drawn from PubChem BioAssay (NCATS).
